Here are results for 40 molecules from PubChem BioAssay (NCI).

This is part of a sample that, as a whole, favours compounds with a hit. Of some 83,000 tested, about 20% had one in any assay.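 Assay: single dose, 48 h. Readout: percent growth (0 = no net growth; negative = cell death). Active: <10.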 Calls of active or inactive are those of the source.

This experiment has as its system NCI-H460 lung. Put plainly: NCI-60 one-dose screen, 48 h (100 = growth as untreated, 0 = no growth, -100 = all killed). The conditions noted are these: 10 µM unless noted. The procedure: Growth inhibition of the NCI-H460 human Non-Small Cell Lung tumor cell line is measured as a screen for anti-cancer activity. Cells are grown in 96 well plates and exposed to the test compound for 48 hours. Compounds are tested at a single concentration, which is 10^-5 M for most compounds. The reported endpoint is percent growth (GI% or GIPRCNT), where numbers from 0 - 100% represent growth inhibition, and numbers from -100% - 0 represent cell death. For example, a value of 40 represents 60% growth inhibition. A value of 0 means no net growth occurred over the course of the experiment. A value of -40 indicates 40% of cells at the beginning of the experiment died by the end of the experiment. A value of -100 means all cells are dead at the end of the experiment.
NCI-60 Human Tumor Cell Lines Screen was performed using the standard one-dose NCI protocol, which is described in more detail at https://dtp.cancer.gov/discovery_development/nci-60/default.htm.
Compounds with GIPRCNT values below 10 were considered active. Activity score was based on GIPRCNT using the following formula: […]
Score is 0 for GIPRCNT values of 100 or above, 50 for GIPRCNT values of 0, and 100 for GIPRCNT values of -100.
In the case of `CC(=O)N=c1ccc2nc3c(cc(N)c4ccccc43)oc-2c1`, the growth was -41.2% (active).
For the molecule `O=C1C=C(c2ccccc2)C(O)(c2ccccc2)C1` (stereo not given), the growth is 110% (inactive).
Turning to `CCN(CC)c1ccc2nc3ccc(N=Nc4ccc(N(C)C)cc4)cc3[n+](-c3ccccc3)c2c1`, the growth is -66.4% (active).
The value for `O=C1C=CC(=O)C2=C1CCCC2` was 95.9% (inactive); that for `Cc1cc(C(=O)NN)c(C#N)c(=O)[nH]1` was 97.2% (inactive).
For `Nc1nc(Cl)cc(Cl)n1`, the growth was 106% (inactive).
The value for `NC(=O)OCCO` was 110% (inactive).
In the case of `CCCCCCCCCCCCSC1=C(Cl)C(=O)C(OC)=C(OC)C1=O`, the growth was 18.2% (inactive).
The value for `C=C1CC2(OC1=O)C(=O)N(C)c1ccc(I)cc12` (stereo not given) was -57% (active); that for `N#CCCN1C(=O)CCC1C(=O)O` (stereo not given) was 107% (inactive).
To `O=C(OC1CCCC1)c1ccccc1Cl` belongs 101% (inactive); to `O=C(O)Cc1ccc(Cl)cc1`, 107% (inactive); to `CCCCCCCCCCC(=O)CCCCCCCCCC`, 102% (inactive).
For `O=C(CCCl)OCCOc1ccccc1`, the growth was 104% (inactive).
To `C=C1C(=O)C2CCN1CC2` belongs 104% (inactive); to `C#CCSc1nnnn1-c1ccccc1`, 95.4% (inactive); to `CCCOCc1cn[nH]n1`, 111% (inactive).
With `CCOC(=O)c1cc(Cl)c(O)c(Cl)c1`, the growth is 108% (inactive).
The value for `CCN(CC)CCOC(=O)Nc1c(C(C)C)cccc1C(C)C` was 128% (inactive); that for `C=C1C(=O)C2CCC1C2` (stereo not given) was 113% (inactive).
The value for `O=C(Oc1ccccc1Cl)c1ccc(Cl)cc1Cl` was 102% (inactive); that for `N#Cc1ccc2nc[nH]c2c1` was 107% (inactive).
As for `C=CC1=NC(C)(C)CC(C)O1` (stereo not given), the growth is 104% (inactive).
The value for `O=C(CCl)Oc1ccc([N+](=O)[O-])cc1` was 107% (inactive).
Turning to `C/C(=N\O)c1ccccn1`, the growth was 103% (inactive).
The value for `OCc1cccnc1` was 103% (inactive); that for `Cc1cc(CO)c(O)c(CO)c1` was 107% (inactive); that for `C=CCN1CCCC1=O` was 105% (inactive).
To `COC1(OC)C2(Cl)C(Cl)=C(Cl)C1(Cl)C1COCC12` (stereo not given) belongs 86.8% (inactive); to `O=S(=O)(OCCOS(=O)(=O)c1ccccc1)c1ccccc1`, 97.6% (inactive); to `Cc1cc(Nc2ccc3c(c2)OCO3)c2cc3c(cc2n1)OCO3`, 6.21% (active).
To `COc1ccc(Br)c2c1C(=O)CC2` belongs 110% (inactive); to `C=CCNC(=S)N/C=C(/C(=O)c1ccccc1)c1ccccc1`, 104% (inactive).
On to `O=C(c1ccc(Cl)cc1)N1CCCCC1`, for which the growth was 101% (inactive).
To `Oc1ccc(CCC2CCNc3ccccc32)cc1` (stereo not given) belongs 83.8% (inactive); to `CCCCN(C(=O)CC)c1ccccc1`, 103% (inactive).
To `CC(C)N(CCCC#N)C(C)C` belongs 105% (inactive); to `Nc1ncnc(Nc2ccc(C(F)(F)F)cc2)n1`, 106% (inactive).
For `CCOP(=O)(OCC)/C(=C\N1C(=O)CC(=O)NC1=S)C(=O)OC`, the growth is 103% (inactive).
The value for `CC(=O)Nc1ccc(/C=C2\SC(=S)N(/C=C(\C(C)=O)C(N)=O)C2=O)cc1` was 99.4% (inactive).
